Positions count from the first letter of the chain named. In all, about 24,000 sequences were measured (“enrichment r”: median about 0.99, highest 2% from about 3.7 on). This excerpt belongs to a sample that is enriched for the highest values.
T1: UNK ZnF1-3 (human, UniProt Q9C0B0 31-174)
T1 sequence: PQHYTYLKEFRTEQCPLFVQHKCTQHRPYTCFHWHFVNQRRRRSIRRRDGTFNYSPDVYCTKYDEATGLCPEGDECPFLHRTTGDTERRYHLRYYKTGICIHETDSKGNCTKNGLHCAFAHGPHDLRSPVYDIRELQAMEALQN

B1: chr13:59234359:59234360:+_ENSMUSG00000055254_ENSMUST00000079828|mus_mus|FALSE|FALSE (ssRNA)
RNA: GGGAGUUCUACAGUCCGACGAUCUAUGUAAAAAAUUGUUUUUGCUUUAUGUUGGUGAUGAAUGGACCAAAAGUUGAUAGAUAGAUAGAUAAAUAAAUAAAUAAAUAAAUAAAUACACAAAUAAAUAACGCCGAAGGGAAAGAACAACAGAGGAUUGAGCAUCA
B2: 151522442_151522562_447_CDS_ENSMUSG00000034021_ENSMUST00000016569|mouse|control|control (ssRNA)
RNA: GGGAGUUCUACAGUCCGACGAUCAUAAAUCCUGAAAAUAUCAGCAAGGCAGCAAGCCACCAGUAAACGAACAUCUUUAUCAGGAUGCUUGAGGAAGAAGUCAGAAGCAAGAUGUAAAGCUAGGUUUAGAUAAAGUUCCUUUUCCAACAGAGGAUUGAGCAUCA
B3: chr1:23636438:23636439:-_ENSG00000125944_ENST00000302271|hu_mus|FALSE|FALSE (ssRNA)
RNA: GGGAGUUCUACAGUCCGACGAUCUUUUGUAGGGCAGAUUUCAAAAAGGUGUGGUUAUAACAAUUUAAAAACACAGUUAACCUGCUUCUAGGAAUGCAAAACAUACAGUCAUAGGUUAUCUUCAAUACAAGGAAACUUAAGUCUCAACAGAGGAUUGAGCAUCA
B4: chr18:35731629:35731630:+_ENSMUSG00000037236_ENSMUST00000166793|mus_mus|FALSE|FALSE (ssRNA)
RNA: GGGAGUUCUACAGUCCGACGAUCUUAUAGAUCAAAAAAAAAAAAAAAAGUUUUAAAAGAUGGCCAAAAAGAAAGCUCAAGCUAGAAAGCUAGGUUAACUUUGCUUCAAAAAUGGUAACGCCAAGAAAAAGGAUCAAUAAGGACCAACAGAGGAUUGAGCAUCA
B5: chr18:35731629:35731630:+_ENSMUSG00000037236_ENSMUST00000166793|mus_mus|motif|central (ssRNA)
RNA: B4 RNA with U82G, A83G
B6: chr2:115689334:115689335:-_ENSMUSG00000027210_ENSMUST00000074285|mus_hu|FALSE|FALSE (ssRNA)
RNA: GGGAGUUCUACAGUCCGACGAUCCUCUUUGAAGAAGAGUCCCCCAAAAAUAAUAAUAAGAAUUGGCUUAUGAAGCACGAACUAUAAAGAUCUGUUUGAAACUAAAGGACACAUUUAUGGAGGAACAAAGGCCGGGCAUGAAAACAACAGAGGAUUGAGCAUCA
B7: chr16:94651144:94651145:+_ENSMUSG00000040785_ENSMUST00000117648|mus_hu|mus_mus_mus_hu_True|58_98 (ssRNA)
RNA: GGGAGUUCUACAGUCCGACGAUCAUUUUCUUGAAUCAAGUGACCGAUAACAUAGUCCACUGCUUCAUUUAGAAAAUUUUUGCUAGAAAAACAGGUUGUAUAGUCUUCUGUGCUCAAAACUUUCCAAGAAAGCAAUUCUUUGAGCAACAGAGGAUUGAGCAUCA
B8: chr14:54894545:54894546:-_ENSG00000100528_ENST00000216416|hu_hu|FALSE|FALSE (ssRNA)
RNA: GGGAGUUCUACAGUCCGACGAUCCAUUUGGUGGCUUUUUGCAUGCACUUAACUGGACCAAUUCUUCUGUGUGUUGUUCUAAGAGCUCACCAAAACAUAGAUCAUGCCAUAUAGGUAGUAAAAAAAUGCUAGAAGAUAAAAAGCCAACAGAGGAUUGAGCAUCA
B9: chr13:100200628:100200629:-_ENSMUSG00000052727_ENSMUST00000064762|perfect_dup|FALSE|FALSE (ssRNA)
RNA: GGGAGUUCUACAGUCCGACGAUCGUCACCAGGUGUCUUCCCUCCACUGUCCUUCUCCAGGCCAGGUGUGGACAAAUCUCUAUUCAAGGCUAGAUGGUGUUGCAUUGUAUCGAAUAACACUGAGGCACGGAAGCCAUAGGGCUCCAACAGAGGAUUGAGCAUCA
B10: chr14:78183846:78183847:+_ENSG00000119705_ENST00000557342|hu_hu|hu_hu_hu_mus_False|78_88 (ssRNA)
RNA: GGGAGUUCUACAGUCCGACGAUCUCUCAGAAAUCUUUCUUCAUCAGCAUCAUCAGAUGUUUGCGGAGCCUUUGCUCUUUGAGCUUGAACGUGGAUCUAUGGGAGGGAAAGCACUGUCAGAAAAGGUAAUUUUUUUUUUAAAGACAACAGAGGAUUGAGCAUCA
B11: chr1:66485654:66485655:+_ENSMUSG00000015222_ENSMUST00000024639|mus_hu|FALSE|FALSE (ssRNA)
RNA: GGGAGUUCUACAGUCCGACGAUCUUUUUAAAUAGAAAAUUGUAACAAUUACUACAGUUUGGGGAUGAGAUUAUUUAUUUUAUGGUUUAUAAAGAAUGAAUAUAACAACUGCUCAGAGCCCACUCCUGCCAAGAGCUCAUGCCUCAACAGAGGAUUGAGCAUCA
B12: chr18:51681570:51681571:-_ENSG00000134046_ENST00000256429|hu_hu|FALSE|FALSE (ssRNA)
RNA: GGGAGUUCUACAGUCCGACGAUCGAUAUAUACAUCAAAAAUACAUCUAAAAAGGCAUUGGUUAGUGCUAUUAAAAAGCUCUAUGUGCUCGGGUACAUUUUUUUUCUUACAGGCAAAAGCCAGUGGAAACAUUUUUGUUCAAUUCAACAGAGGAUUGAGCAUCA
B13: chr7:127875444:127875445:+_ENSMUSG00000046096_ENSMUST00000060175|mus_hu|FALSE|FALSE (ssRNA)
RNA: GGGAGUUCUACAGUCCGACGAUCAAAGGCAUAUAACAUAUAAAGAAAAUAUUGUAUUGCUCAGGUUUUGGUAAAGAUGUAUUAAUAAUGCUUACAGAUAAAAAUAAUGAAAUUAGUGUUGUAAAUAGCCAAAAUAGCCAGAUACAACAGAGGAUUGAGCAUCA
B14: chr9:74904954:74904955:+_ENSMUSG00000007656_ENSMUST00000169492|mus_hu|FALSE|FALSE (ssRNA)
RNA: GGGAGUUCUACAGUCCGACGAUCCCAAAAGGUAAAUACAGAAGAAAUCAAUACAAUAGAGAUUAUAUUAAAUAAGAGUAACAUACAAAGCUAUAAUUAAGAUGAAGUAAUGAAAGCCAAAACAUUAAAAUUUUAAAACUUGCUCAACAGAGGAUUGAGCAUCA
B15: chr18:35731629:35731630:+_ENSMUSG00000037236_ENSMUST00000166793|mus_hu|motif|central (ssRNA)
RNA: GGGAGUUCUACAGUCCGACGAUCUAUUUUAUAGAUUAAAAAAAAAAAUUUUUUUAAAGACGGCCAAAAAGAAAGCUCAAACGGGAAAGCUAGGUUAACUUUGCUUCAAAAAUGGUAACGCCAAGAAAAAGGAUCAAUAAGGACCAACAGAGGAUUGAGCAUCA
B16: chr18:35731629:35731630:+_ENSMUSG00000037236_ENSMUST00000166793|mus_hu|FALSE|FALSE (ssRNA)
RNA: B15 RNA with G82U, G83A
B17: 129217275_129261777_1030_CDS_ENSMUSG00000036155_ENSMUST00000038361|mouse|control|control (ssRNA)
RNA: GGGAGUUCUACAGUCCGACGAUCGUAGCCAUCCAUAGGAGGCAAUACACAUUUUUCCUGAACUCCAUUAAUGAUAUCUGCCACAUUAAUUUUCUCAAGCGACACCAAGCUGGGGACAGCCGUGGUGGAGUUGGUGGAGUUCGCCAACAGAGGAUUGAGCAUCA
B18: 107042093_107043494_1117_CDS_ENSMUSG00000031878_ENSMUST00000034349|mouse|control|control (ssRNA)
RNA: GGGAGUUCUACAGUCCGACGAUCAACAGACUGAAGCAAUUUGGCAACGUGAUUGCCUACAGCAGCAGCAUCUUUCUUUGCUUUCUCUCGGUAAACAUUCUGCAGUUUUAUGUAUUUGUUUGAAUCUGCAAUCAUAUCAGGAAUCAACAGAGGAUUGAGCAUCA
B19: chr7:141441981:141441982:+_ENSG00000106028_ENST00000265304|hu_mus|hu_hu_hu_mus_False|58_58 (ssRNA)
RNA: GGGAGUUCUACAGUCCGACGAUCCUCAUGUCUUACAAACUGACGAAAUACCUGUAACACAGGUCUUCGAAACAUGGCUUCUAUUUUUCUUACAACCUAAUCUUUAGGCUUUUCCUAAAGGAAAGAAAGAAAAGAGAAAAAUGACAACAGAGGAUUGAGCAUCA
B20: chrX:16871948:16871949:-_ENSG00000102054_ENST00000404022|hu_mus|FALSE|FALSE (ssRNA)
RNA: GGGAGUUCUACAGUCCGACGAUCAGUAAAGAUUGCUUUAGCAUCCACAAUUUUGCCUUCCUUUGGUCCUGCAUUUAUAUCCCACAGGCAGACAGUAUGGUCAUCAGAUGCACUCAGGAGAUGCCCACUCAGAUUAGAAUUCCACAACAGAGGAUUGAGCAUCA
B21: chr22:35691198:35691199:+_ENSG00000100281_ENST00000216106|hu_mus|FALSE|FALSE (ssRNA)
RNA: GGGAGUUCUACAGUCCGACGAUCACAGUCCUGUGAGAAGCUUAGCUGUGACAGCAGUCGGGCUAUGGGAAGGAGUUCCCUAGGAUGCCAGCUGGCUACAUGGUCCCCAAAGGUUUACUGUGAUGCUGCCUCGUUCCAUCCAGGCAACAGAGGAUUGAGCAUCA
B22: chr9:14812383:14812384:-_ENSMUSG00000031934_ENSMUST00000164273|mus_mus|mus_mus_mus_hu_True|38_48 (ssRNA)
RNA: GGGAGUUCUACAGUCCGACGAUCAUAGCCCAGGUAGAUACACGCUAACAGUAUAAUGAUGAGUGUCAGCAGGCGGCAGCUAAUGUAUUUCAUGAUUAAAUGACUAGAAUUUUUCUUUGUCUUCAAGUACUGCUCCACAAUUGGCAACAGAGGAUUGAGCAUCA
B23: chr9:14812383:14812384:-_ENSMUSG00000031934_ENSMUST00000164273|mus_mus|mus_mus_mus_hu_True|48_48 (ssRNA)
RNA: B22 RNA with G101U, C103U
B24: chr9:14812383:14812384:-_ENSMUSG00000031934_ENSMUST00000164273|mus_mus|mus_mus_mus_hu_True|28_48 (ssRNA)
RNA: B22 RNA with G101U, C103U, A108G, U111C, C114U

Target: T1, UNK ZnF1-3
Experiment: nsRBNS (natural sequence RNA bind-n-seq); RBNS binding buffer (assumed for nsRBNS): 25 mM Tris pH 7.5, 150 mM KCl, 3 mM MgCl2, 0.01% Triton X-100, 500 ug/ml BSA, 20 U/ml SUPERase-In, 4 C; UNK is unkempt and MSI1 is Musashi-1; names of the RNAs are library labels; protein concentration not given here; high values mean tight binding

Row | Binder | binding signal [enrichment R]
1 | B1 | 5.23
2 | B2 | 1.36
3 | B3 | 1.23
4 | B4 | 7.98
5 | B5 | 8.04
6 | B6 | 2.27
7 | B7 | 0.331
8 | B8 | 1.24
9 | B9 | 1.14
10 | B10 | 1.96
11 | B11 | 3.6
12 | B12 | 0.982
13 | B13 | 5.6
14 | B14 | 3.69
15 | B15 | 5.52
16 | B16 | 4.65
17 | B17 | 1.11
18 | B18 | 1.02
19 | B19 | 0.678
20 | B20 | 1.03
21 | B21 | 1.01
22 | B22 | 1.52
23 | B23 | 3.85
24 | B24 | 3.67
